± gives the uncertainty stated by the source.

This experiment has as its system THP-1. In words: CD54 surface expression induction over DMSO control (% over DMSO); higher = stronger dendritic cell activation. The settings on record: exposure time: 24 h. The method, then: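 hCLAT-like CD54 and CD86 surface expression on THP1 cells after 24 h exposure at a single concentration (highest non-cytotoxic concentration, or 100-200 µM if not cytotoxic). Flow cytometry (iQue) was run on 5,000 live cells.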

`COc1cc(C(C)C)c2c(c1)S(=O)(=O)N(COc1cc(=O)n3cccc(OCCN4CCCCC4)c3n1)C2=O` (100 µM): the “CD54 surface expression induction” value is 61 ± 55.
Take `CCOC(=O)CCC(=O)OCC` [Diethyl butanedioate] (200 µM): the “CD54 surface expression induction” value was -4.24 ± 4.1.

The values are drawn from the supplement of paper PMC10933113.
